Records with an inconclusive call do not appear. A call without a number means that no potency is given here. Calls of active or inactive are those of the source. Calls come from the whole dose curve; as a rule, active = well fitted inhibition curve with a large enough effect; inconclusive = small, poorly fitted or top-dose-only effect; inactive = no such curve, though single readings can be large or run the other way.

One assay concerns Zika virus NS2B-NS3 protease (linked construct). Nature of the assay: Primary screen NINDS Rhodamine qHTS for Zika virus inhibitors (AID 1347160). Note: nearly all actives have a fitted effect of over 55% in size. To be noted: purified NS2B-NS3 protease, Rhodamine110 substrate fluorescence; series mostly up to 57.1 µM. The gist of the method: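 Single-chain NS2B-NS3 protease, 25 nM, pH 8.0; compounds preincubated 15 min. Activity: Rhodamine110 release from 1.5 microM substrate over 15 min, room temperature, data fitted to 4-parameter Hill.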
As for `COc1cc2c(Oc3ccc4[nH]c(C)cc4c3F)ncnc2cc1OCCCN1CCCC1`, the Potency result is “inactive”. On the same count and under the same terms, next, `CNC(=O)CN1CCC(Oc2cc3c(Nc4cccc(Cl)c4F)ncnc3cc2OC)CC1`: “inactive”. On the same count and under the same terms, next, `Nc1nc(NCCNc2ncc(-n3ccnc3)c(-c3ccc(Cl)cc3Cl)n2)ccc1[N+](=O)[O-]`: “inactive”; `CC(C)(C)c1cc(NC(=O)Nc2ccc(-c3cn4c(n3)sc3cc(OCCN5CCOCC5)ccc34)cc2)no1`: “inactive”; `CC(C)CC(=O)Nc1n[nH]c2c1CN(C(=O)C1CCN(C)CC1)C2(C)C`: “inactive”.

System in another assay: not listed separately
In words: Confirmatory screen NINDS Rhodamine qHTS for Zika virus inhibitors (AID 1347161). Note: nearly all actives have a fitted effect of over 60% in size. Note: potency is the fitted concentration of half-maximal effect. Particulars: purified enzyme assay, Rhodamine110 substrate fluorescence, 15 min; series mostly up to 114 µM. An outline of the steps:
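Each compound, titrated, sat 15 min with 25 nM linked protease before 1.5 microM Rhodamine110 substrate went in. Fluorescence gain over the next 15 min, in pH 8.0 Tris with Tween 20, gave Hill-fitted curves.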
(qHTS replaces the single test concentration by a dilution series.)
Turning to `CCS(=O)(=O)c1cccc(-c2cc(C(=O)NC3CCN(C)CC3)c(C)c3[nH]c4ncc(C)cc4c23)c1`, the Potency entry was “inactive”. On the same count and under the same terms, next, `CCN1CCN(Cc2ccc(-c3cc4c(N[C@H](C)c5ccccc5)ncnc4[nH]3)cc2)CC1`: “inactive”; `O=C(Nc1cc(C(F)(F)F)cc(C(F)(F)F)c1)c1cc(Cl)ccc1O`: 7.84 µM (active). Still for that read-out and setting: in the case of `COc1cc(C(=O)NS(=O)(=O)c2ccccc2C)ccc1Cc1cn(C)c2ccc(NC(=O)OC3CCCC3)cc12` it was 1.56 µM (active); in that of `Cc1cc(N2CCOCC2)cc2[nH]c(-c3c(NC[C@@H](O)c4cccc(Cl)c4)cc[nH]c3=O)nc12`, 44 µM (active). Same read-out and setting: in the case of `COc1cc2c(cc1-c1c(C)noc1C)ncc1[nH]c(=O)n([C@H](C)c3ccccn3)c12` it was “inactive”; in that of `CCN(CC)CCCCNc1ncc2cc(-c3cc(OC)cc(OC)c3)c(NC(=O)NC(C)(C)C)nc2n1`, “inactive”.

Take `Cc1c(C)n(Cc2ccc(-c3ccccc3C(=O)O)cc2)c2ccc(C(=O)N[C@@H](C)c3ccc([N+](=O)[O-])cc3)cc12`: the Potency is 3.12 µM (active).

The values are drawn from PubChem BioAssay (NCATS).
